This note sets out measurements from the supplement of paper PMC3334620.

Over roughly 33,000 sequences, “E-score (-0.5 to 0.5)” has its median near -0.035; the highest 2% begin near 0.35. This excerpt belongs to a sample that is enriched for the highest values.

The target in this assay is T1, Pdr3 (UniProt P33200).
T1 sequence: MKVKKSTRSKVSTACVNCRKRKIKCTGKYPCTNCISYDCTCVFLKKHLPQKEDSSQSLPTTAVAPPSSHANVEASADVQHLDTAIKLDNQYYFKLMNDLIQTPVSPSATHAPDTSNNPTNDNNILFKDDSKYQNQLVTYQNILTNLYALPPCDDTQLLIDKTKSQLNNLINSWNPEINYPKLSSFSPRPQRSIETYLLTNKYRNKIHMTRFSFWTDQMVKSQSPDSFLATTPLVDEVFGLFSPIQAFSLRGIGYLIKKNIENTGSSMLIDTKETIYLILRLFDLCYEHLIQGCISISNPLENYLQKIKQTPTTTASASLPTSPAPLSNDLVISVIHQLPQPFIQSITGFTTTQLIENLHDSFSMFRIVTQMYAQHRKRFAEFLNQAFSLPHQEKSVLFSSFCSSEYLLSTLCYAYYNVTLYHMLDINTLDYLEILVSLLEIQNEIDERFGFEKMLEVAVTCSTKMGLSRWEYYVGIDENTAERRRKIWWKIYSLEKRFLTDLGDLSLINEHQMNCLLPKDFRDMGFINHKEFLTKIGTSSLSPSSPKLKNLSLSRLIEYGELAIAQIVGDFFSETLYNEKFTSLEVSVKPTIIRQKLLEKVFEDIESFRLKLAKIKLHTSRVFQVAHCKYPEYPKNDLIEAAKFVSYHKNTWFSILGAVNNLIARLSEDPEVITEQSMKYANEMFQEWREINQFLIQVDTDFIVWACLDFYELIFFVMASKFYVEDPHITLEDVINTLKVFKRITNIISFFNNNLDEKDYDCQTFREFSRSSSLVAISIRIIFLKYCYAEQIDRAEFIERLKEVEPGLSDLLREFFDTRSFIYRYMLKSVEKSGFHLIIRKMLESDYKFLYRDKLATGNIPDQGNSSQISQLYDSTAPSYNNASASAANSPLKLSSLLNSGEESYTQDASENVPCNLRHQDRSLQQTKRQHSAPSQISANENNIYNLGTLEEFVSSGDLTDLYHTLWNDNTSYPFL
Put plainly: PBM E-score (8-mer binding enrichment) (E-score (-0.5 to 0.5)); higher = stronger / more preferred TF binding. Particulars: protein concentration: 200 nM; construct: GST-full length. Here is the method: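 Universal 'all 10-mer' protein binding microarrays (Agilent AMADID 015681) probed with GST-tagged S. cerevisiae TFs (full-length or DBD) made by in vitro transcription/translation (PURExpress), about 100-200 nM. Bound TF was detected with fluorescent anti-GST. Each ungapped 8-mer (which stands for itself and its reverse complement) is scored by the PBM enrichment score (E-score), a modified Wilcoxon-Mann-Whitney statistic from -0.5 to +0.5, computed with the Universal PBM Analysis Suite. Scale: above 0.35 generally sequence-specific binding.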
As for AGGGGCAC, the “PBM E-score” value stood at -0.293. Regarding ATCGGAGA, the “PBM E-score” value amounted to 0.25. In the case of CTTGTCCC, the “PBM E-score” value is 0.19. In the case of ACCCGGTA it was 0.215; in that of AGCCCTCA, -0.248; in that of GAAACGGC, 0.202. With AACGGTCA the figure was 0.146. With CAAGGAAA the figure was 0.00732. Take CGGGATGC: the “PBM E-score” value worked out at 0.311. With CGGGATTC the figure was 0.382.

For AGAGGGCG, the “PBM E-score” value came to 0.126. With CGGCAGCC, the “PBM E-score” value turned out to be 0.358.

Consider GTGAAAGA, for which the “PBM E-score” value was determined as -0.0383.

As for GCGGAGCA, the “PBM E-score” value came out at 0.304.

Turning to AAACCGGA, the “PBM E-score” value is 0.346. With ACTCCGGC the figure was 0.315; with CGCTATCC, 0.158; with CAAAACCG, 0.00937. With CGGATCCG the figure was 0.489; with ACCCGGAG, 0.38. With CCCCCTAG the figure was -0.342; with AATCGACG, 0.058.

As to CCTAGTCG, the “PBM E-score” value was -0.23. In the case of AAATTCAT it was -0.0189; in that of GTCTCTTA, 0.0669; in that of ACGTAGCT, -0.31. For CGAGCGGA, the “PBM E-score” value stood at 0.359. In the case of GCGTAGTA it was -0.095; in that of TCCGCCGA, 0.376. On to CTGCAGGC, for which the “PBM E-score” value came to -0.094.

For the sequence ATCGCGGC, the “PBM E-score” value is 0.213.

Consider CGCCAGTA, for which the “PBM E-score” value is 0.00965. In the case of AGATCGGC it was 0.134.

Turning to ACGGGACA, the “PBM E-score” value is 0.311. Consider CACGGAAG, for which the “PBM E-score” value is 0.386. In the case of ACGGACCT it was 0.275; in that of ACCATACG, -0.0138; in that of ATGCAAGC, -0.0447. In the case of ATAAGAGG it was 0.0703; in that of CCGCGCGA, 0.303; in that of CTCTCTGC, -0.0361.

Consider CCCCAACA, for which the “PBM E-score” value was -0.274. In the case of AGTTCCGC it was 0.467; in that of ACGGGATA, 0.38. With GCTACTGA the figure was 0.00622; with ACACAAGC, 0.0653. In the case of ACATAGAT it was -0.085. With ACGGAAGG, the “PBM E-score” value amounted to 0.397. In the case of GGGGATGA it was 0.0246; in that of ATGGAATA, 0.205; in that of ATCTCCGA, 0.324. In the case of AGTTCCGG it was 0.464; in that of GGAAGACC, 0.202.

Take ATAAGCAA: the “PBM E-score” value was -0.128. With AGGTTTTG the figure was -0.197; with GAACCGGA, 0.416. With GCACGGCA the figure was 0.103.

GATGAAAC: the “PBM E-score” value is 0.0428.

Turning to CTTGACTA, the “PBM E-score” value was -0.119.

Regarding CAGGGCAA, the “PBM E-score” value is 0.0442. In the case of AATCCGGC it was 0.302. Regarding ACGGGTCG, the “PBM E-score” value is 0.227. In the case of GGTCCGTA, the “PBM E-score” value was determined as 0.293. CACTCATG: the “PBM E-score” value stood at -0.257.

For AGGCGCAC, the “PBM E-score” value was 0.147. In the case of GCCACGGA it was 0.415; in that of AGCCGGTA, 0.199. With ACCGGTTG the figure was 0.208; with TCAAGGAA, -0.0766.

On to ATCTTAGC, for which the “PBM E-score” value turned out to be -0.2. In the case of GAGGAACA it was 0.147; in that of ACGGAATA, 0.445; in that of ATAAGCTC, 0.042. With GTTCCTGA the figure was -0.0384; with ACCGGCAA, 0.185. With CGCTTCCG the figure was 0.419; with CCGAGAAA, 0.357; with CAATCCGC, 0.265. Consider GCCTGGCC, for which the “PBM E-score” value amounted to 0.00694.

Consider AGCATCGA, for which the “PBM E-score” value is -0.0594. In the case of AAATACGG it was 0.0148; in that of ATGCCGGC, 0.341.

As for GAACATAC, the “PBM E-score” value worked out at 0.0175. In the case of CTGATAGA it was -0.118; in that of TCGCGGCA, 0.174; in that of CCGGAGCA, 0.401. In the case of AATCTCTG it was -0.185.
